From PubChem
SKKanGAS inh = blocks kanamycin growth of S. pyogenes SKKanGAS strain; BacTiter-Glo, 6 h; actives 1.3% (n = 300,000); inhibition, % at 7.5 µM;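 active = mean replicate score, as percent of positive control median, at least 50; inconclusive = mean below 50 but one replicate at or above 50; inactive = mean and every replicate below 50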;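 note: strain carries kanamycin resistance gene driven by streptokinase promoter and grows in 40 µg/ml kanamycin; loss of luminescence reflects streptokinase promoter inhibition or plain growth inhibition; 0% = median of DMSO wells and 100% = positive control at its reference dose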
Calb FLC = affects C. albicans growth with fluconazole; C. albicans CaCi-2 (fluconazole-resistant clinical isolate) + fluconazole, Alamar Blue growth, 48 h; growth inhibition, % (no concentration beside the values); actives 0.57% (n = 300,000);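 active = growth inhibition above about 58% in most replicates, limit read from the data, passing the limit was not always enough; inconclusive = exactly half the replicates above a set limit; inactive = most replicates below a set limit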;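 note: all wells also contain fluconazole at 8 µg/ml as a sub-toxic cotreatment; 0% = median of DMSO wells and 100% = median of geldanamycin control wells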
Mdm2-MdmX inh = disrupts the human Mdm2-MdmX interaction | O15151+Q00987 | SaOS-2 split-luciferase Mdm2/MdmX complementation, luminescence | inhibition, % at 8 µM | actives 3% (n = 330,000) | AID 485346;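 active = inhibition of at least 50% at 8 µM in the primary screen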
Target sequence (O15151 whole entry, looked up): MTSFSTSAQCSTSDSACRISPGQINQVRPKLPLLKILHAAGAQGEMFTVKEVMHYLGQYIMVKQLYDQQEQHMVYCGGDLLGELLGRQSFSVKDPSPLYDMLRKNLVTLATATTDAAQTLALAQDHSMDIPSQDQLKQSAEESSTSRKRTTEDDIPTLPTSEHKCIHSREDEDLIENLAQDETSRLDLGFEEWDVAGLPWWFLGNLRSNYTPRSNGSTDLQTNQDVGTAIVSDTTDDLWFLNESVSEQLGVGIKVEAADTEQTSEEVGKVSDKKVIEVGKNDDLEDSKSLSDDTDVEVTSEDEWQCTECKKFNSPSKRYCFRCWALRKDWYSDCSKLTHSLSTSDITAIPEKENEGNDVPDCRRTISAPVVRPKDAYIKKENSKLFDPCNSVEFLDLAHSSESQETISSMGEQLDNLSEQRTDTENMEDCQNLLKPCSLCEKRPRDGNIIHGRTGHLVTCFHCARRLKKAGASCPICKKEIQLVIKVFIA
Target sequence (Q00987 whole entry, looked up): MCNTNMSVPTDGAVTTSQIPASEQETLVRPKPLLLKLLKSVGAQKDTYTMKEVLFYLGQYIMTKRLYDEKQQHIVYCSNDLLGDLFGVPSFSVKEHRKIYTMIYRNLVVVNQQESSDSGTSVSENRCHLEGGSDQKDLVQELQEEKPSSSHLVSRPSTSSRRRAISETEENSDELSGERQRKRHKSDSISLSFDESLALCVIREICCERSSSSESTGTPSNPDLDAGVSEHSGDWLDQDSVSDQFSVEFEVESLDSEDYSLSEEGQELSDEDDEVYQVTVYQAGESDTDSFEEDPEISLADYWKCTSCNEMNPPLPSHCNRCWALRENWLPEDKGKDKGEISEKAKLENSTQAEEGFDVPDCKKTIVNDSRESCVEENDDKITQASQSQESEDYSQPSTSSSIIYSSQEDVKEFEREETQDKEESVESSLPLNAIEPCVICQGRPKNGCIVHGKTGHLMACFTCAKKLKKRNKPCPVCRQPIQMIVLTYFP
CSC inhib = cancer stem cell inhibition; cancer stem cell-like cells viability, luminescence; inhibition, % at 7.5 µM; actives 1.1% (n = 300,000); in the data active = inhibition above about 75%; inconclusive = no clear call, values can overlap the other calls; tested in HMLE shEcad cells
Beta cell apopt = blocks beta cell apoptosis; protection from apoptosis, % (concentration not given with the values); INS-1E cytokine-induced death, ATP luminescence, 48 h; percent of positive-control rescue, neutral wells zero; actives 0.8% (n = 300,000);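 active = Every replicate reaches about 75%, or at least half do and their mean reaches it too, limit read from the data; inconclusive = At least half of replicates reach the limit but their mean does not; inactive = Under half of replicates reach the limit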;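 note: 0% = cytokine-treated negative control wells and 100% = positive control rescue; higher means more ATP so stronger rescue from cytokine killing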
MPTP block = permeability transition pore inhibition. isolated mouse mitochondria, Ca2+ swelling absorbance, 30 min. inhibition, % at 10 µM. actives 1.4% (n = 360,000);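 active = inhibition of 50% or more, scaled per plate between neutral and stimulator controls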;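 note: 0% = DMSO wells given calcium and 100% = 1 mM EGTA wells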
Mdm2 MdmX conf = confirmation of human Mdm2/MdmX interaction inhibitors; shares compounds with Mdm2-MdmX inh; Mdm2-MdmX binding, luminescent assay; actives 55% (n = 10,000); inhibition, % at 8 µM; AID 489028; in the data active = inhibition above about 40%
Full FLuc ctr = inhibits full-length luciferase, flagging false Mdm2/MdmX hits; shares compounds with Mdm2-MdmX inh; SaOS-2 full-length luciferase counterscreen, luminescence; inhibition, % at 8 µM; actives 77% (n = 6,200); AID 504607;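 active = mean inhibition at 8 µM reaching about 37%, which flags the compound as non-specific, limit read from the data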;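 note: p53-null SaOS-2 cells with luciferase driven by a doxycycline-inducible promoter; compound on cells about two nights before reading with doxycycline added after day one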
Numbers without * were called inactive; ? = inconclusive; / = not tested or not shown. This is a sample that favours compounds with a hit; in the whole collection about 5.4% have one here.

SMILES	SKKanGAS inh	Calb FLC	Mdm2-MdmX inh	CSC inhib	Beta cell apopt	MPTP block	Mdm2 MdmX conf	Full FLuc ctr
CCOc1ccc(-n2c(N)c(C(=O)NCc3ccco3)c3nc4ccccc4nc32)cc1	17.0	18.5	24.3	5.4	-8.9	0.2	/	/
COc1ccc2nc(C)cc(N/N=C/c3ccc(F)cc3)c2c1	19.1	-15.9	100.3*	105.7*	107.3*	19.6	100.1*	51.5*
c1ccc(CCc2nn3c(-c4ccncc4)nnc3s2)cc1	-1.3	-24.5	68.7*	/	/	0.3	58.9*	33.7
Cc1ccc(NC(=O)CSc2nc(=O)cc(N)n2-c2ccccc2)cc1	23.2	14.1	-12.3	0.3	-9.1	0.1	/	/
CC(=O)C1=CCC(c2ccc(Cl)c(Cl)c2)N(S(=O)(=O)c2ccc(C)cc2)C1 (configuration not stated)	/	/	/	/	/	-1.4	/	/
COc1ccc(C(=O)C(=O)N2CCN(c3ccc(C)cc3)CC2)cc1OC	/	/	/	/	/	0.8	/	/
COc1cc(Nc2c3c(nc4ccccc24)CCC3)cc(OC)c1OC	4.9	-2.0	87.6*	57.8	9.2	-1.1	74.3*	63.5*
COc1ccccc1C(=O)Nc1nnc(SCC(=O)NC2CCCC2)s1	-1.9	0.5	-102.0	15.2	4.5	3.0	/	/
Cc1ccc(N(CC(=O)Nc2cc(Cl)ccc2Oc2ccccc2)S(C)(=O)=O)c(C)c1	12.7	-0.3	12.5	41.0	-1.4	2.3	/	/
CCCn1c2ccccc2c2cnn(CC(=O)N3CCN(C4CCCCC4)CC3)c(=O)c21	-4.3	-2.8	55.4*	0.7	1.1	0.5	30.2	/
Cc1cnn(-c2cc(N/N=C/c3ccccc3F)ncn2)c1	-8.5	-0.5	64.2*	-6.7	-3.1	0.6	24.4	/
CC(=O)c1c(C)oc2ccc(N(C(C)=O)S(=O)(=O)c3ccc(Br)cc3)cc12	6.7	21.3	45.4	0.8	39.1	0.3	/	/
CC(=O)c1c(C)[nH]c(C(=O)Nc2cccc(S(=O)(=O)N3CCCCC3)c2)c1C	/	/	72.0*	-0.6	-1.3	38.0	35.9	/
CCc1ccccc1NC(=S)N=Nc1c(O)n(C)c2ccc(S(=O)(=O)N3CCOCC3)cc12	37.0	68.7	51.8*	39.9	/	0.5	60.5*	52.9*
CCn1c(=O)c(C(=O)NCc2ccccc2)c(O)c2ccccc21	6.7	-7.7	13.1	19.4	-0.6	2.0	/	/
O=C(NC1CC2CCCC(C1)N2Cc1ccccc1)c1cccc(F)c1 (configuration not stated)	8.5	-8.9	8.7	0.5	1.5	0.7	/	/
O=C(Cn1nnc(-c2ccccc2)n1)N/N=C/c1cc([N+](=O)[O-])ccc1O	101.3*	-3.4	53.2*	-10.1	-3.0	4.0	12.3	/
Cc1cc(C(=O)COC(=O)c2ccccc2O)c(C)n1CC1CCCO1 (configuration not stated)	/	/	93.7*	/	12.0	0.3	97.3*	35.8
Cc1nn(Cc2ccccc2Cl)c(C)c1C(=O)Nc1nnc(C2CC2)s1	5.8	-4.4	79.3*	52.8	/	-1.0	7.3	/
O=C(C(Sc1ccccc1)c1ccccc1)N1CCN(c2ccccc2)CC1 (configuration not stated)	-2.0	8.3	-17.9	19.2	-0.6	11.9	/	/
COc1cc(/C=C2\SC(=O)N(CCNC(=O)c3sc4cc(F)ccc4c3Cl)C2=O)cc(OC)c1OC	-2.9	1.2	53.9*	33.0	8.2	0.6	-10.2	/
COc1ccc(OC)c(C(=O)/C=C/c2cccnc2)c1	-6.9	-0.2	67.8*	49.1	-9.6	0.5	29.6	56.2*
CCC(C)N(CCNC(=O)c1ccc2c(c1)NC(=O)c1ccccc1S2)C1CCCCC1 (configuration not stated)	2.7	-29.7	66.9*	16.3	2.4	3.4	47.5*	55.8*
Cc1cccc2sc(NNC(=O)c3ccc(S(=O)(=O)N4CCc5ccccc5C4)cc3)nc12	59.2*	-0.7	82.5*	103.5*	91.8*	4.4	82.1*	76.0*
COc1ccc(/C=C2\SC(=S)N(CCCC(=O)Nc3ccc(O)cc3)C2=O)cc1	0.2	5.5	75.9*	52.6	2.0	15.0	66.5*	54.4*
SMILES	SKKanGAS inh	Calb FLC	Mdm2-MdmX inh	CSC inhib	Beta cell apopt	MPTP block	Mdm2 MdmX conf	Full FLuc ctr
COc1cc2[nH]c(=O)n(CCCCCC(=O)N3CC=C(c4ccccc4)CC3)c(=O)c2cc1OC	15.0	3.1	59.1*	16.6	-6.4	7.6	30.2	/
COc1ccc([C@H]2C(C(=O)O)=C[C@@H](C(C)(C)C)N2S(=O)(=O)c2ccc(C)cc2)cc1OC	/	/	11.7	/	/	-0.2	/	/
CC[C@]12c3[nH]c4ccc(Cl)cc4c3CCN1C(=O)[C@@H](CC(=O)NCC13CC4CC(CC(C4)C1)C3)C[C@@H]2C(=O)N1CCN(C(=O)c2ccco2)CC1	/	/	86.6*	/	/	-1.3	40.7*	38.3*
CCOC(=O)c1ccc(NC(=O)c2c(N)n(C)c(=O)n(C)c2=O)cc1	10.7	-1.8	84.6*	-23.9	3.5	-1.0	8.9	/
N#C/C(=C(/O)CSc1ccccc1C(=O)O)c1nc2ccccc2s1	-25.4	?	19.3	-5.0	/	-0.5	/	/
COc1ccccc1NC(=O)COC(=O)c1ccc2ccccc2n1	/	/	-18.2	9.2	-1.3	-0.6	/	/
O=C(COc1ccc2c(c1)OCO2)Nc1ccc2c(c1)oc1ccccc12	1.4	9.5	50.3*	-4.6	1.4	-2.8	-19.4	/
CC(=O)Nc1ccc(NC(=O)CSc2nc3nc(-c4cccs4)cc(C(F)(F)F)c3c(=O)[nH]2)cc1	0.8	-2.7	10.8	-3.0	2.2	1.7	/	/
CCCCCCCCCCOC(=O)Cn1c(COc2cccc(C)c2)[n+](C)c2ccccc21	101.5*	49.1	85.8*	169.1*	99.4*	4.3	70.6*	24.9
C=CS(=O)(=O)N(Cc1ccc(Cl)c(Cl)c1)C[C@@H](O)CO	/	/	81.0*	/	/	-1.4	83.6*	55.0*
COc1ccc2[nH]c(C(=O)N/N=C/c3ccc(O)cc3O)cc2c1	-4.0	14.2	71.0*	100.2*	120.6*	0.9	83.3*	31.2
Cc1occc1C(=O)NNC(=O)COc1ccc(Br)cc1Br	-7.0	19.8	-56.1	0.8	0.1	0.2	/	/
CN1CCN(Cc2cc(Cl)c3cccnc3c2OC(=O)c2cccs2)CC1	0.5	2.4	29.5	17.0	50.5	-4.3	/	/
COc1ccc(/C=N/Nc2cc(C)nc3c(C)cccc23)cc1	14.6	-19.9	97.4*	26.9	47.3	21.0	56.0*	76.8*
COc1ccc([C@H]2CC(=O)C=C(c3ccc(SC)cc3)C2)cc1OC	/	/	9.1	-5.8	-8.8	2.2	/	/
COc1ccc2oc(C(=O)N3CCN(c4ncccn4)CC3)c(C)c2c1	0.7	1.2	33.3	-4.6	1.4	0.4	/	/
Cn1c(=O)c2nc(SCc3ccccc3)n(C)c2n(C)c1=O	/	/	/	/	/	0.2	/	/
COc1ccc2c(c1O)C(=O)c1ccccc1C2=O	3.6	-0.8	-3.1	6.6	-1.6	/	/	/
